This note sets out measurements from PubChem BioAssay.

Calls of active or inactive are those of the source.

Test [1] can be described thus: small molecules captured by biotinylated probe aFSTL3 – biochemical, small-molecule microarray, fluorescence 635/667, stem cell growth factor project, primary screen (AID 1064).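 Further: measures binding of the biotinylated anti-FSTL3 antibody to printed compounds.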 The following applies: higher = more signal.
Test [2] can be described thus: binders from COS7 lysate, DM2A8 probe, primary screen, torsin A project, cell lysate, small-molecule microarray, fluorescence 635/667 (AID 1065). The following applies: higher = more signal, COS7 lysate expressing mutant human TOR1A.
Test [3] in a line: small molecules captured by biotinylated probe aFGF2 – biochemical, small-molecule microarray, fluorescence 635/667, stem cell growth factor project, primary screen (AID 1067).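 Further: measures binding of biotinylated aFGF2 protein to printed compounds on slides; z-score merges feature fluorescence and signal-to-noise across triplicate slides.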 The following applies: higher = more signal.
Test [4] is described as follows: small molecules captured by biotinylated probe aFGF10 – biochemical, small-molecule microarray, fluorescence 635/667, stem cell growth factor project, primary screen (AID 1071).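 Further: score merges 667 nm spot intensity and signal to noise from triplicate slides.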 The following applies: higher = more signal.
Test [5] addresses Neurogenic locus notch homolog protein 2 (Homo sapiens) (UniProt Q04721). The experiment in a line: small molecules binding Notch2 protein – biochemical, small-molecule microarray, 635 nm fluorescence, stem cell growth factors, primary screen (AID 1073). The following applies: higher = more signal.
Test [6] concerns the target Pro-neuregulin-1, membrane-bound isoform (Homo sapiens) (UniProt Q02297). Kind of test: small molecules binding neuregulin-1 protein – biochemical, small-molecule microarray, fluorescence 635/667, psychiatric disease protein project, primary screen (AID 1075).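 Further: score combines 667 nm spot fluorescence with signal to noise.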 The following applies: NRG1 binding, 635 nm fluorescence, higher = more signal.
The subject of test [7] is Neuregulin-1 EGF-like domain. The experiment in a line: small molecules binding NRG1 EGF domain – biochemical, small-molecule microarray, 635 nm fluorescence, primary screen (AID 1081).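 Further: binding of the protein to compounds printed on small-molecule microarray slides.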 The following applies: higher = more signal.
Test [8] in a line: FRG1 expression reporter modulators in myotubes – cell-based, C2C12 myotubes, firefly/Renilla luciferase, luminescence, FRG1 inhibition for FSHD, primary screen (AID 1084). The following applies: FRG1 promoter luciferase, higher = more signal, called active from +8 up or from −8 down.
The nature of test [9]: small molecules captured by biotinylated probe aFST – biochemical, small-molecule microarray, fluorescence 635/667, stem cell growth factor project, primary screen (AID 1086).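 Further: score merges 667 nm fluorescence with signal-to-noise of each printed compound spot.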 The following applies: higher = more signal.
A short description of test [10]: binders of probe aHhip on microarray, primary screen, stem cell growth factor project, biochemical, small-molecule microarray, fluorescence 635/667 (AID 1087).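 Further: score merges spot fluorescence at 667nm with spot signal to noise ratio.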 The following applies: higher = more signal.
Test [11] has as its system PRMT1 (protein arginine N-methyltransferase 1). The experiment in a line: small molecules binding arginine methyltransferase PRMT1 – biochemical, small-molecule microarray, 635 nm fluorescence, primary screen (AID 1088).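 Further: binding of Prmt1 protein to compounds spotted on small-molecule microarray slides.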 The following applies: higher = more signal.
Test [12] in a line: growth effects on S. cerevisiae YJM789 – YJM789 clinical isolate, OD600, 24 h, basal, primary screen (AID 1089).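 Further: growth of clinical yeast isolate S. cerevisiae YJM 789 seeded 1000 cells per well; test concentration not given here.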 The following applies: higher = more signal, called active from +8 up or from −8 down.
The nature of test [13]: S. pombe growth modifiers, basal conditions – strain 972, OD600, 24 h, no modulator, primary screen (AID 1090).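 Further: basal condition with compound alone and no growth modifier present; test concentration not given here.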 The following applies: S. pombe 972 growth, higher = more signal, called active from +8 up or from −8 down.
A short description of test [14]: budding yeast growth modifiers under rapamycin – strain BY4716, OD600, 96 h, primary screen (AID 1091). Further: test concentration not given here. The following applies: S. cerevisiae BY4716 + rapamycin, higher = more signal, called active from +8 up or from −8 down.
Test [15] concerns the target Torsin-1A-interacting protein 2 (Homo sapiens) (UniProt Q8NFQ8). The experiment in a line: small molecules binding lysate-expressed LULL1 – cell lysate, human LULL1 lysate, 635/667 nm fluorescence, primary screen (AID 1092).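 Further: probe is lysate of COS7 cells overexpressing human LULL1; score merges per-feature 667 nm fluorescence with signal-to-noise.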 The following applies: small-molecule microarray, hLULL1 lysate binding, 635 nm fluorescence; higher = more signal.
Test [16] is described as follows: optical density change of DRC41 E. coli – strain DRC41, OD650, 24 h, E. coli filamentation project, primary screen (AID 1093).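 Further: MC1000 strain lacking acrAB efflux and sulA so SOS filamentation is blocked; test concentration not given here.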 The following applies: E. coli DRC41 growth, higher = more signal, called active from +8 up or from −8 down.
Test [17] in a line: probe aLefty2 binding to arrayed compounds – biochemical, biotinylated probe, 635/667 nm fluorescence, primary screen (AID 1094).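 Further: score merges spot fluorescence near 667 nm with spot signal-to-noise ratio.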 The following applies: small-molecule microarray, higher = more signal.
Test [18] relates to Noggin (protein binding on small-molecule microarray). Kind of test: small molecules binding Noggin protein – biochemical, 635/667 nm fluorescence, primary screen (AID 1095).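 Further: score merges 667 nm feature fluorescence with signal to noise over triplicate slides.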 The following applies: 635 nm fluorescence, higher = more signal.
In test [19] the target is Neurogenic locus notch homolog protein 3 (Homo sapiens) (UniProt Q9UM47). The experiment in a line: small molecules binding NOTCH3 protein – biochemical, 635/667 nm fluorescence, primary screen (AID 1096). The following applies: small-molecule microarray, 635 nm fluorescence, higher = more signal.
Chain of Neurogenic locus notch homolog protein 3 (Homo sapiens) (Q9UM47 whole entry, looked up): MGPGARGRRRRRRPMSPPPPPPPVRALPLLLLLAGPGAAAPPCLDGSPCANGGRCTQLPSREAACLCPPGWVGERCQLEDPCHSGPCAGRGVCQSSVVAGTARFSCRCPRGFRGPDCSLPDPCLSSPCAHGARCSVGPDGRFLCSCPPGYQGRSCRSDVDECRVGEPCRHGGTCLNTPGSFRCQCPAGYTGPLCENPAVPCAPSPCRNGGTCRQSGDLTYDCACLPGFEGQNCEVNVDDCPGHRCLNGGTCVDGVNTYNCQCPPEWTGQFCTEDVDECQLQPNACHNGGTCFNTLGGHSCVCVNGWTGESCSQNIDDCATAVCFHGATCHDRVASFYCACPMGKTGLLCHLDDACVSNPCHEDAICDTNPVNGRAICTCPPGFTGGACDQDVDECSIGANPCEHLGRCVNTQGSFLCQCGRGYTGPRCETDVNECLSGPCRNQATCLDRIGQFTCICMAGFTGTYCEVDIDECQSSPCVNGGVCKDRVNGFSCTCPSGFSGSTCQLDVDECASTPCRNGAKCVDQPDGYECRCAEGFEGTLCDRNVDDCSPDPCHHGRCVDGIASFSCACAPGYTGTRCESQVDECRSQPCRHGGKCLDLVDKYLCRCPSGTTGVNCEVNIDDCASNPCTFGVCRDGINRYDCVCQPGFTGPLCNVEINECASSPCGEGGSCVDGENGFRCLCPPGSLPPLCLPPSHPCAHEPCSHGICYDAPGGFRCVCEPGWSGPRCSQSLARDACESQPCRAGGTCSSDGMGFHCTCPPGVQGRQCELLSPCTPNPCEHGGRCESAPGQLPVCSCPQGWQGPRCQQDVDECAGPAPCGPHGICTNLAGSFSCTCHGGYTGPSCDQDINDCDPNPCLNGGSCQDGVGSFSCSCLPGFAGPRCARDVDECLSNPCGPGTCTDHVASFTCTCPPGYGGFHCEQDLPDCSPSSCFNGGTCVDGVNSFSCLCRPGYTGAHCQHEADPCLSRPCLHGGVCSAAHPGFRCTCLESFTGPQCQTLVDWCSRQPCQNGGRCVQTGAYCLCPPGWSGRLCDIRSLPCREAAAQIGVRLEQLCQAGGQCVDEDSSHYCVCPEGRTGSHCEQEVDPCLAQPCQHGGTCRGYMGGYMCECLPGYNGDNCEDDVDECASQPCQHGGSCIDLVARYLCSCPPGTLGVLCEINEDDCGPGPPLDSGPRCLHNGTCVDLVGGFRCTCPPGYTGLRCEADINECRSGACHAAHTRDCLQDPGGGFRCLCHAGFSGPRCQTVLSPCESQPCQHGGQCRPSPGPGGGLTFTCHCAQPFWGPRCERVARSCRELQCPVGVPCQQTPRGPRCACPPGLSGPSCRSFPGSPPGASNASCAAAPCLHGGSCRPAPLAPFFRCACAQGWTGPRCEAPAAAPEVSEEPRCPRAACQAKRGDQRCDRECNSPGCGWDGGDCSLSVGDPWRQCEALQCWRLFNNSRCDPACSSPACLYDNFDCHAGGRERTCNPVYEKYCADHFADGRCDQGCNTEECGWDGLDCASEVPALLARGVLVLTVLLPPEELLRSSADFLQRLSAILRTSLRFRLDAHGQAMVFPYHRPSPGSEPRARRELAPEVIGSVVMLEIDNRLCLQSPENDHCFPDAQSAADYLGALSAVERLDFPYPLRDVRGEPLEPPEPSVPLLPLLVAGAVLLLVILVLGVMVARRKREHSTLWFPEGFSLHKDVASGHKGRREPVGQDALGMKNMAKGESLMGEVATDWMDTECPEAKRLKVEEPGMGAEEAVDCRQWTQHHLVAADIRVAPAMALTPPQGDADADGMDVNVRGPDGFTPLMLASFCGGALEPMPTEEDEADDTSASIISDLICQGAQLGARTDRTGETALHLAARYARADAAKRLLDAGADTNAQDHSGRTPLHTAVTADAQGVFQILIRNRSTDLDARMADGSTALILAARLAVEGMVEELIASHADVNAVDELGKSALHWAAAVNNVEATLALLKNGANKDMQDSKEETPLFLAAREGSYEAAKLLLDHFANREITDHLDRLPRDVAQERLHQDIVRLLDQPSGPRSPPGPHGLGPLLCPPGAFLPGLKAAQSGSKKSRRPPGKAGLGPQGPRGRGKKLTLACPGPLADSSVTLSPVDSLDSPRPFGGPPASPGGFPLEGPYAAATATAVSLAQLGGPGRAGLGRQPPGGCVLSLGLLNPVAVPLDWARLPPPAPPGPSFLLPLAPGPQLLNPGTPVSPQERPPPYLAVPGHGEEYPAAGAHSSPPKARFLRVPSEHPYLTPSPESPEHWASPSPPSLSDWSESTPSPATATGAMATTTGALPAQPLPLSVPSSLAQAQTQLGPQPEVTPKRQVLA
A short description of test [20]: probe aEGFR binding to arrayed compounds – biochemical, biotinylated probe, 635/667 nm fluorescence, primary screen (AID 1097).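 Further: probe is a biotinylated anti-EGFR antibody binding compounds printed on slides; score combines fluorescence near 667 nm and signal to noise of each spot.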 The following applies: small-molecule microarray, higher = more signal.

Chain of Pro-neuregulin-1, membrane-bound isoform (Homo sapiens) (Q02297 whole entry, looked up, the tested form may be a part, canonical isoform): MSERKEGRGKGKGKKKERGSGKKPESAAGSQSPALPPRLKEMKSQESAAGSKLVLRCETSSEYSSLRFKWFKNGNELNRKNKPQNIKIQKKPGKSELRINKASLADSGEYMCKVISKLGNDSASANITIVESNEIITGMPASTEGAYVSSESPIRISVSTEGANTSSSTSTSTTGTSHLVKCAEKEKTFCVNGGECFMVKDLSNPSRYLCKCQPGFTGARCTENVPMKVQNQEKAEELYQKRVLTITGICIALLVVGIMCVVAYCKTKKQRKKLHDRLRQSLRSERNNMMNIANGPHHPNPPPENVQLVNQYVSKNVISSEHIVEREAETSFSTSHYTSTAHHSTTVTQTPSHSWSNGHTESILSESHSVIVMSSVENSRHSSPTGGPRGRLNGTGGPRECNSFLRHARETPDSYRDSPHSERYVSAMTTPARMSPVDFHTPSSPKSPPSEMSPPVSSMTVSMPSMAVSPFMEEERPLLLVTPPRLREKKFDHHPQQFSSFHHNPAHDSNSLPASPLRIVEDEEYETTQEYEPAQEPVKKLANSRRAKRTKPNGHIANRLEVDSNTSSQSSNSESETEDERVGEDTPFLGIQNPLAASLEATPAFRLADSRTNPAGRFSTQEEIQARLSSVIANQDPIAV
Chain of Torsin-1A-interacting protein 2 (Homo sapiens) (Q8NFQ8 whole entry, looked up): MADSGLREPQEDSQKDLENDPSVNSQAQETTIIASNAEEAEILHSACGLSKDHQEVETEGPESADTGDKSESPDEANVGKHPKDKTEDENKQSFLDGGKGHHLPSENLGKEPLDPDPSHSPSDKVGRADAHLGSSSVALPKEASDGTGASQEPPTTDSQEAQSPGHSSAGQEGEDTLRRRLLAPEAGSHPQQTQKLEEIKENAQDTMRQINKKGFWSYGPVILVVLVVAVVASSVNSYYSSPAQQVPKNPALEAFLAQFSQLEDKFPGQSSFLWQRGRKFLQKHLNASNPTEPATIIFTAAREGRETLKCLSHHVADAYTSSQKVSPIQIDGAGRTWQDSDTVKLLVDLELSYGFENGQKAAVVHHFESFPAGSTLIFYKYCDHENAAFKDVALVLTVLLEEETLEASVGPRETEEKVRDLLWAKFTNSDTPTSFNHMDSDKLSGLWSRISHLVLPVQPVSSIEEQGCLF

Regarding `C=CCNC(=O)[C@@H]1[C@H]2C(=O)O[C@H](c3ccccc3)[C@H](c3ccccc3)N2[C@H](c2ccc(OCCO)cc2)[C@@]12C(=O)Nc1ccc(C#CC3=CCCCC3)cc12`, the composite z-score in [1] was -0.607; in test [2], 0.308; in [3] it was -0.0442; in test [4], 0.924; in test [5] it was 1.02; in test [6], 1.28. The composite z-score is 1.29 in test [7]; 0.597 in [9]; -0.186 in test [10]; 1.54 in test [11]; 2.94 in test [15]; -0.168 in test [17]. In addition, the composite z-score worked out at 0.918 in test [18], 1.14 in test [19] and 0.0526 in [20]. Further, the z-score in [8] is -0.138 (inactive); in test [12], 1.78 (inactive); in test [13], 1.18 (inactive); in test [14], 3.36 (inactive); in test [16] it was -0.639 (inactive).
In the case of `Cc1ccc(S[C@]2(C(=O)NC(C)C)CC(=O)N(Cc3ccccc3)[C@@H]2c2ccc(CO)cc2I)cc1`, the composite z-score is 1.28 in test [1]; -0.37 in [2]; -0.0303 in test [3]; 0.176 in test [4]; -0.705 in [5]; 0.291 in [6]. In addition, the composite z-score in test [7] was 0.478; in [9], -0.26; in test [10], -0.226; in test [11] it was 1.46; in test [15] it was 2.11; in test [17] it was -0.102. In addition, the composite z-score in [18] was -1.44; in test [19], -0.332; in test [20], -0.0146. Moreover, the z-score in test [8] was -0.259 (inactive); in test [12], -1.12 (inactive); in test [13], -1.15 (inactive); in test [14] it was 0.739 (inactive); in test [16], 0.301 (inactive).
For the compound `CN(C)CCCCNC(=O)[C@H]1C[C@H]2C(=O)N[C@@H](CCCCN(C)C)C(=O)N2[C@H]1c1ccc(O)cc1`, the composite z-score was -0.162 in test [1]; 0.857 in test [2]; -0.215 in [3]; 0.301 in test [4]; -0.0742 in test [5]; -0.121 in [6]. The composite z-score was 0.763 in [7]; -0.349 in test [9]; -0.16 in [10]; 1.39 in [11]; -0.237 in [15]; -0.192 in [17]. In addition, the composite z-score was 0.774 in [18], 0.343 in test [19] and -0.176 in [20]. For the same compound, the z-score in test [8] is -0.354 (inactive); in [12], -2.61 (inactive); in test [13] it was -0.403 (inactive); in [14] it was -1.41 (inactive); in [16] it was 1.55 (inactive).
Regarding `C[C@@]1([C@@H](NS(=O)(=O)c2cccc3cccnc23)c2ccc(-c3ccccc3)cc2)C[C@H]1C1CCCCC1`, the composite z-score in [1] is 0.299; in test [2] it was 0.0816; in [3], 0.163; in test [4], -0.0733; in [5], 0.983; in test [6] it was 0.609. Also, the composite z-score in [7] is 0.809; in test [9], -0.244; in [10] it was 0.0446; in test [11], 0.79; in test [15], 2.47; in test [17], 0.134. Besides, the composite z-score in test [18] is -0.0642; in test [19], 0.818; in test [20], -0.0316. The z-score is -0.365 (inactive) in test [8]; 0.523 (inactive) in test [12]; 0.381 (inactive) in test [13]; 1.41 (inactive) in [14]; -1.89 (inactive) in test [16].
Take `CCCCC=C[C@@H](NC(=O)C(C)(C)C)c1ccccc1`: the composite z-score in test [1] stood at 0.0905; in test [2], 0.161; in [3], 0.0775; in test [4], 0.57; in [5], 1.5; in test [6], 1.07. In addition, the composite z-score is 0.357 in [7]; 0.553 in test [9]; 0.388 in [10]; 0.956 in [11]; 1.08 in test [15]; 0.0769 in test [17]. Besides, the composite z-score was -0.0096 in [18], 1.11 in [19] and 0.313 in [20]. Besides, the z-score was -0.751 (inactive) in test [8]; 0.924 (inactive) in test [12]; 1.84 (inactive) in test [13]; 4.33 (inactive) in test [14]; -1.46 (inactive) in test [16].
